# Reference: article PMC4336329 (PLoS ONE, 2015)
# Screen size: about 310,000 compounds; about 14,000 (4.5%) showed an effect of 50% or more. The effect is printed as a negative number. What follows is part of a selection rich in strong results, with near analogues and random picks from the rest.
# Molecular target: human ether-à-go-go-related gene (hERG) potassium channel (human, UniProt Q12809)
# Test: primary screen, population patch clamp on CHO cells stably expressing hERG; higher = less effect of the substance
# 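Also: peak tail current of the secondary pulse compared with the same well before compound.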
# Chain of human ether-à-go-go-related gene (hERG) potassium channel (Q12809 whole entry, looked up): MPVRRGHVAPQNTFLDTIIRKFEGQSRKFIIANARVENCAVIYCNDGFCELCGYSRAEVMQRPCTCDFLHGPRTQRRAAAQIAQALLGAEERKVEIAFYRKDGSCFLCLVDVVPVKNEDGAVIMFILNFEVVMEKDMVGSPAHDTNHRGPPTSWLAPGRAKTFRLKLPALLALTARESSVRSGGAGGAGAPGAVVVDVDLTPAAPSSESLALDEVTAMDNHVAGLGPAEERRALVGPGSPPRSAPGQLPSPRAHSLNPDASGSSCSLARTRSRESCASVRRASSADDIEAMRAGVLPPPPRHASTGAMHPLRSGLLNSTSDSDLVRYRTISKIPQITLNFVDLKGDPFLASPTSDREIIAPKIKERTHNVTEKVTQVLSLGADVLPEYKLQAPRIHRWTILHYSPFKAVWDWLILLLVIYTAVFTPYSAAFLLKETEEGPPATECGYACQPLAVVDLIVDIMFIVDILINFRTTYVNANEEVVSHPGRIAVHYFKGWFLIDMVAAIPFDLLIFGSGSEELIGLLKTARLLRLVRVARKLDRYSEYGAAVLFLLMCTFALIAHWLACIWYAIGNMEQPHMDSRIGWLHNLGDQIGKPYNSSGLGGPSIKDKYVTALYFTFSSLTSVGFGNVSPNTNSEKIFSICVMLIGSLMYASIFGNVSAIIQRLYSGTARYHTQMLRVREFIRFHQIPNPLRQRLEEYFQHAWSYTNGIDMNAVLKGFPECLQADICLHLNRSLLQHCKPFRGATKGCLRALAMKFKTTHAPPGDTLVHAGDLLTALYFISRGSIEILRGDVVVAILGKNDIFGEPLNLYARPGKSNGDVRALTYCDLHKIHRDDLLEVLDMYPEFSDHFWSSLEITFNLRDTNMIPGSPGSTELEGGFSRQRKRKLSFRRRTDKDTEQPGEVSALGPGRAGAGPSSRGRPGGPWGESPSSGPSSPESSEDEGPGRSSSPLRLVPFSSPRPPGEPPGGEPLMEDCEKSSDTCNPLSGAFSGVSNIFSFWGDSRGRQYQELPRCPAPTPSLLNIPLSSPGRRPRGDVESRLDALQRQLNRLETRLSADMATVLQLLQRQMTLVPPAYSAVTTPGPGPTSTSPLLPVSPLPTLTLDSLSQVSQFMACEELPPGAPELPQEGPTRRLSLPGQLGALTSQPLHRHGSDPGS
row,SMILES,"hERG current change (%, negative = inhibition) at 10uM"
1,Cc1ccc(-n2cc(-c3ccc([N+](=O)[O-])cc3)[nH]c2=S)c(C)c1,-51.3%
2,O=C(Nc1cccc(-n2cnnn2)c1)c1ccc(Cl)cc1Cl,4.58%
3,O=C(O)CCS(=O)(=O)c1cc(Br)cc2c1N(C(=O)C1CC1)CC2,9.39%
4,CCC(C(=O)Nc1ccc(C(C)C)cc1)c1ccccc1 (stereo not drawn),11.8%
5,CN(C1CCS(=O)(=O)C1)S(=O)(=O)c1cccs1 (stereo not drawn),-51.6%
6,C=CCNC(=S)NCC1COc2ccccc2O1 (stereo not drawn),19.6%
7,OCC1(Cc2ccc(F)cc2F)CCCN(CCCc2ccccc2)C1 (stereo not drawn),-82.9%
8,Cc1ccnc(NS(=O)(=O)c2ccc(NC(=O)Cc3ccc(Cl)cc3)cc2)n1,14.3%
9,CCCC(c1nnnn1CCOC)N1CCN(C(=O)c2ccco2)CC1.Cl (stereo not drawn),-4.1%
10,O=C(C[n+]1cc(-c2ccc(Cl)c(Cl)c2)n2c1CCC2)c1cccs1.[Br-],-3.09%
11,COCCNC(=O)/C(C#N)=C/c1cccc(/C=C(\C#N)C(=O)NCCOC)c1,0.707%
12,O=C(NC1CCCC1)c1cc(-c2ccc(Cl)cc2Cl)on1,7.16%
13,S=C(NCc1ccco1)N1CCN(C/C=C/c2ccccc2)CC1,-56.2%
14,CC(C)[C@H](NC(=O)OCc1ccccc1)C(=O)OCC(=O)N1CCN(c2ccc(F)cc2)CC1,-75.3%
15,O=C(NCCCC1CCCC1)C1CCC(=O)N(Cc2ccccc2F)C1 (stereo not drawn),-9.03%
16,O=C(NCCCN1CCN(c2ccccc2F)CC1)Nc1ccccc1[N+](=O)[O-],-72.1%
17,CCN(CC)C(=O)Cn1cnc2sc(C(=O)Nc3cc(OC)c(OC)c(OC)c3)c(C)c2c1=O,14.5%
18,CCOC(Cn1cc(C)c(=O)[nH]c1=O)OCC,-2.39%
19,CC(Nc1ccccc1)c1cccnc1 (stereo not drawn),-49.1%
20,CS(=O)(=O)Nc1ccc(C2=NN(S(=O)(=O)c3ccc(F)cc3)C(c3ccco3)C2)cc1 (stereo not drawn),-70.2%
21,O=C(CN1CCN(Cc2ccc(Cl)cc2)CC1)N1CCc2ccccc21,-67.5%
22,CCOC(=O)c1c(C)n(-c2ccc(OC)cc2)c2ccc(O)c(CN(C)C)c12.Cl,-74.2%

row,SMILES,"hERG current change (%, negative = inhibition) at 10uM"
1,Cc1ccc(/C=N/c2sc3c(c2C(N)=O)CCCC3)o1,23.3%
2,NS(=O)(=O)c1ccc(CCNC(=O)Nc2ccc(Cl)cc2)cc1,-9.65%
3,Cc1ncc(CN2CCN(C3CCCC3)C(CCO)C2)s1 (stereo not drawn),27.6%
4,CN1CCCN(C(=O)c2cc(-c3cccc4ccccc34)nc3ccccc23)CC1.Cl,-59.4%
5,Cc1ccc([N+](=O)[O-])cc1Nc1nc(N2CCOCC2)nc(N2CCOCC2)n1,-13.5%
6,Clc1ccc(Nc2ccc(NCc3ccccc3)nn2)cc1,-37.8%
7,COc1ccc(/C=N/N=C2/NC(=O)C(CC(=O)O)S2)cc1OCc1ccc(Cl)cc1 (stereo not drawn),-1.97%
8,COc1ccc(NC(=S)Nc2ccc3cn[nH]c3c2)cc1,-11.9%
9,CCCCCNC(=O)Cc1ccc(OC)cc1,1.41%
10,O=c1c(-c2ccc(Br)cc2)coc2c(CN3CCOCC3)c(O)ccc12,-20.7%
11,CS(=O)(=O)c1ccccc1-c1nc(-c2cc(C(F)(F)F)cc(C(F)(F)F)c2)no1,4.06%
12,CCCc1nnc(NC(=O)CCC(=O)NCc2ccccc2OC)s1,21.4%
13,Cc1nc2c3cc(F)ccc3n(Cc3ccccc3)c2s1,4.24%
14,CCN(CC)S(=O)(=O)c1cc(C)c(C)cc1OCC(=O)NC1CCCC1,-23.1%
15,CCOC(=O)C1(Cc2ccccc2Cl)CCN(C(=O)CN2CCOC2=O)CC1,8.88%
16,CCC(C)N=CC1=C(O)C(C(=O)OC)C(C)(C)CC1=O (stereo not drawn),-5.35%
17,COC(=O)c1ccc(C(=O)OC)c(NC(=O)CN2CCN(c3ccc(OC)cc3)CC2)c1,11.5%
18,CCOC(=O)CNC(=O)c1cn(CC(C)C)c(=O)c2cc(OC)c(OC)cc12,-24%
19,CC(=O)C(=Nc1cccc(Cl)c1)NNc1ccccc1C,8.82%
20,CC(=O)N1CCN(C(=O)c2cccc(S(=O)(=O)NCc3ccccc3)c2)CC1,5.5%
21,OCCC1CN(Cc2nc3c(s2)CCCC3)CCN1CCc1ccccc1 (stereo not drawn),-61.4%
22,CC(C)NC[C@H](O)COc1ccc(CC(N)=O)cc1,12.8%

row,SMILES,"hERG current change (%, negative = inhibition) at 10uM"
1,Cc1cc(C)n(-c2nc(SCC(=O)O)c3c4c(sc3n2)CCCC4)n1,6.68%
2,Cc1ccc(C)c(N2CC(C(=O)O)CC2=O)c1 (stereo not drawn),-2.08%
3,Nc1c(Cl)cc(-c2cn(CCC(=O)O)c(-c3ccc(Cl)nc3)n2)cc1Cl,20.4%
4,O=C(OCC(=O)N(Cc1ccccc1)Cc1ccccc1)c1ccccc1NCCO,-15.4%
5,COc1ccc(OCC(O)CN2CCCCCC2)cc1 (stereo not drawn),9.18%
6,O=C(c1ccc(OC2CCN(Cc3ccccn3)CC2)cc1)N1CCCCCC1,-14.9%
7,CN(CC(=O)Nc1cccc2ccccc12)C(=O)/C=C/c1cccs1,-10.7%
8,CCOC(=O)c1c(NC(=O)CCS(=O)(=O)c2ccccc2)sc2c1CCN(C)C2.Cl,-52.5%
9,CCOC(=O)N1CCN(C(=O)CSCC(=O)Nc2nc(-c3cccs3)cs2)CC1,-31.4%
10,Cc1nc(NCC(c2ccccc2)N(C)C)c2c(C)c(C)sc2n1 (stereo not drawn),-77.1%
11,COCCN1C(=O)N(c2ccccc2)C(=O)C1CC(=O)Nc1cc(OC)cc(OC)c1 (stereo not drawn),14%
12,O=C(COC(=O)Cc1ccccc1[N+](=O)[O-])NCC1CCCCC1,0.647%
13,Cc1noc(C)c1COC(=O)/C=C/c1ccc(Cl)cc1,0.131%
14,O=C(CSc1nnc(-c2ccncc2)n1-c1ccc(Cl)cc1)NCc1cccs1,-15.3%
15,CC(C)(C)c1nn(-c2ccccc2)c2[nH]c(=O)c(CNc3ccc4c(c3)OCCO4)cc12,-4.99%
16,Cc1ccc(-c2[nH]c3ccccc3c2SCCN)cc1,-27.6%
17,Cc1ccc(F)cc1NC(=O)c1ccc(NS(=O)(=O)c2ccc(Br)s2)cc1,-70%
18,Cl.O=C1CSC(c2ccc([N+](=O)[O-])cc2)N1CCN1CCCCC1 (stereo not drawn),-94.9%
19,Cc1ccc2c(c1)N(C)/C(=C/c1cccc[n+]1C)S2.[I-],-47.5%
20,O=C(NCC(O)c1ccccc1)c1ccc(Cl)c(S(=O)(=O)N2CCCC2)c1 (stereo not drawn),-0.367%
21,C=CCn1c(=O)c2ccccc2n2c(SCC(=O)Nc3sc(C)c(CC)c3C(=O)OCC)nnc12,6.96%
22,O=C(NC(=O)c1ccccc1F)Nc1nc(-c2cccs2)cc(C(F)(F)F)n1,4.49%

row,SMILES,"hERG current change (%, negative = inhibition) at 10uM"
1,N#Cc1ccccc1Oc1ccccc1C=O,-16.8%
2,CN(C(=O)CSc1nc2c(cnn2-c2ccccc2)c(=O)[nH]1)C1CCS(=O)(=O)C1 (stereo not drawn),16.1%
3,Cc1ccc(N/C(N)=N/c2nc(C)cc(N3CCCCC3)n2)c(C)c1,-83%
4,O=c1[nH]c(O)c(N=Nc2cccc(S(=O)(=O)N3CCOCC3)c2)c(=O)[nH]1,-73.7%
5,CSCCC(NS(=O)(=O)c1ccccc1F)C(=O)Nc1ccncc1 (stereo not drawn),-10.8%
6,Cc1ccc(SCCOCCN2CCOCC2)cc1.Cl,-1.55%
7,CCOC(=O)COc1cc(OCC(=O)OCC)c2c(=O)cc(-c3ccccc3)oc2c1,-62.6%
8,COc1ccc(C(=O)COC(=O)CNC(=O)c2ccc(OC)cc2)cc1,-52.6%
9,CC(C)(C)c1ccc(C(=O)NNC(=O)c2ccncc2)cc1,15.5%
10,Cc1sc2nc(CSCC(=O)Nc3c(F)cccc3F)[nH]c(=O)c2c1C,7.01%
11,COC(=O)c1cccc(C23CC4(C2)[C@H](CN(Cc2cccnc2)[C@@H]4c2ccccc2)C3c2ccccc2)c1 (stereo partly drawn),8.51%
12,O=C(N/N=C\c1ccc(O)c([N+](=O)[O-])c1)C1COc2ccccc2O1 (stereo not drawn),-4.56%
13,C=CCn1c(CCNC(=O)c2ccccc2F)nnc1SCC(=O)Nc1ccc(OC)cc1,3.94%
14,CCOC(=O)c1cc(-c2ccc(OC)cc2)n(CCC(=O)NC2CCN(Cc3ccccc3)CC2)c1C,-65.7%
15,CCOCCCNC(=O)Cc1ccc(OC)c(OC)c1,14.1%
16,C/C(=C\c1ccccc1)CN1CCN(c2ccccc2F)CC1,5.01%
17,CC1=C(C(=O)OCc2ccccc2)C(c2ccccc2Cl)NC(=O)N1CCCCCC(=O)O (stereo not drawn),-12.4%
18,O=C(O)C(Cc1c[nH]c2ccccc12)N1CCS(=O)(=O)CC1 (stereo not drawn),16.3%
19,O=C(NCc1nc2ccccc2[nH]1)C1=C[C@H](c2ccccc2)C[C@H](OCc2ccc(CO)cc2)O1,-13.6%
20,COc1cc(C(=O)NC(C)c2ccc3ccccc3c2)cc(Cl)c1O (stereo not drawn),4.57%
21,COc1ccccc1C(=O)C1CCCN(Cc2cnc(C)s2)C1 (stereo not drawn),-8.13%
